The campaign covered roughly 2,200 compounds. About 480 (22%) were called active. The rule behind the calls is not given here. The list is a sample of the results. Potency and affinity values are given separately.
Experiment: S. Typhimurium GFP fluorescence dose response in modified counterscreen for PhoP regulon inhibitor project (AID 1981);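 note: 0% = induced DMSO wells and 100% = uninduced wells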
Settings: 4 h; series mostly up to 150 µM; inhibition: at the top concentration
For `Cc1nc(SCC(=O)NC(C)c2ccccc2)c2oc3ccccc3c2n1` (stereo not given), the “inhibition” value was -4.01% (inactive).
For `CCCN(CCC)CCCNS(=O)(=O)c1ccc2c(c1)oc(=O)n2C`, the “inhibition” value was -2.37% (inactive).
In the case of `NC(=O)c1ccccc1NC(=O)/C=C/C(=O)O`, the “inhibition” value is reported as -6.39% (inactive).
For `O=C(/C=C/c1ccccc1)N1CCN(c2c(Cl)cccc2[N+](=O)[O-])CC1`, the “inhibition” value was -10.6% (inactive).
With `C=CCn1c(C)cc(C(=O)CSc2nc(N)cc(N)n2)c1C` the “inhibition” value was 25.2% (inactive).
For `Clc1ccc(Nc2ncnc3c2cnn3-c2ccccc2)cc1`, the “inhibition” value was -9.26% (inactive).
For `CCCNC(=O)CN(C1CCCCC1)S(C)(=O)=O`, the “inhibition” value was -3.08% (inactive).
With `CCCCC(=O)NCCNC(=O)c1cc(OCC(F)(F)F)ccc1OCC(F)(F)F` the “inhibition” value was -9.07% (inactive).
For `Cn1c(COc2ccccc2)nnc1SCc1nc2ccccc2[nH]1`, the “inhibition” value was -28.7% (inactive).
With `Cc1ccc(C)c(/C=C/C(=O)c2ccccc(=O)c2O)c1` the “inhibition” value was 38.6% (inactive).
With `COc1ccc(C2=Nc3nc(-c4ccccc4)cn3C(c3ccc(OC)cc3)C2)cc1` (stereo not given) the “inhibition” value was 17.6% (inactive).
For `N/C(=N\OC(=O)N1c2ccccc2Sc2ccccc21)c1ccccc1`, the “inhibition” value was 20.9% (inactive).
In the case of `CCc1nn2cc(C(=O)c3cc(Cl)ccc3O)cnc2c1-c1ccc(F)cc1`, the “inhibition” value is reported as 3.07% (inactive).
With `CCN(C(C)=O)c1nc(CSc2nnc(NC(C)C)s2)cs1` the “inhibition” value was 2.43% (inactive).
For `CC1CCC(NC(=O)C2c3ccccc3C(=O)N2Cc2cccs2)CC1` (stereo not given), the “inhibition” value was 3.27% (inactive).
In the case of `Cn1ncc(Br)c1C(=O)NCc1cccs1`, the “inhibition” value is reported as -18.8% (inactive).
With `O=C(CSc1nnc(-c2ccc(Br)cc2)o1)Nc1cccc2ccccc12` the “inhibition” value was -0.45% (inactive).
With `O=C(CNc1ccccc1)Nc1ccc(F)cc1` the “inhibition” value was 14.3% (inactive).
For `O=C(Nc1ccc(F)cc1)c1ccccc1F`, the “inhibition” value was -9.79% (inactive).
In the case of `O=C(Oc1c(Br)cc([N+](=O)[O-])cc1Br)c1cccnc1`, the “inhibition” value is reported as 29.2% (inactive).
For `O=C(CCCN1C(=O)CCC1=O)Nc1ccc2c(c1)OCCO2`, the “inhibition” value was -21.9% (inactive).
For `CC(C)(C)c1nn(-c2ccccc2)c2[nH]c(=O)c(CNCc3ccco3)cc12`, the “inhibition” value was -4.67% (inactive).
In the case of `O=P(Cc1cc[n+]([O-])cc1)(c1ccccc1)c1ccccc1`, the “inhibition” value is reported as -15.7% (inactive).
In the case of `CCCS(=O)(=O)N1CCCC(C(=O)N2CCN(c3ccccn3)CC2)C1` (stereo not given), the “inhibition” value is reported as 6.36% (inactive).
For `COc1ccc(-c2cn[nH]c2-c2ccc(OCc3ccc([N+](=O)[O-])cc3)cc2O)cc1`, the “inhibition” value was 15.1% (inactive).
In the case of `CC(Oc1ccc(Cl)cc1)c1ccnn1S(=O)(=O)c1ccccc1` (stereo not given), the “inhibition” value is reported as -5.43% (inactive).
With `CCOC(=O)c1cc2sc(C)cc2n1CC(=O)NCc1ccc(F)cc1` the “inhibition” value was 1.75% (inactive).
In the case of `Cc1ccc(C(C)C)cc1C(=O)CC1(O)C(=O)N(C)c2ccccc21` (stereo not given), the “inhibition” value is reported as -7.31% (inactive).
For `CCn1ncc(/C=C/C(=O)NCc2cn(C)nc2C)c1C`, the “inhibition” value was -3.98% (inactive).
With `O=C(CSc1ncn[nH]1)Nc1cccc2ccccc12` the “inhibition” value was -11.3% (inactive).
For `COC(=O)COc1ccc(S(=O)(=O)Nc2ccccc2SC)cc1`, the “inhibition” value was -20.6% (inactive).
With `COc1ccc(OC)c(NC(=O)c2ccccc2NS(=O)(=O)c2cccc3cccnc23)c1` the “inhibition” value was 6.2% (inactive).
In the case of `O=S(=O)(Nc1ccc(N=Nc2ccc(O)c3ccccc23)cc1)c1ccccc1`, the “inhibition” value is reported as 23.8% (inactive).
In the case of `CCn1c(CNC(=O)c2cccc(C)c2)nc2ccccc21`, the “inhibition” value is reported as -13.4% (inactive).
With `S=c1nc(-c2ccccc2)oc2c1CCCC2` the “inhibition” value was 18.1% (inactive).
For `CCC(=O)c1cn(Cc2ccc(C#N)cc2)c2ccccc12`, the “inhibition” value was 1.62% (inactive).
In the case of `O=c1c2oc3ccccc3c2ncn1Cc1ccc(Cl)cc1`, the “inhibition” value is reported as -20.7% (inactive).
For `Cc1[nH]n(-c2ncc(-c3ccc(Cl)cc3)s2)c(=O)c1C(c1ccc(Cl)cc1)C(C#N)C#N` (stereo not given), the “inhibition” value was 26.5% (inactive).
For `Cc1ccc(-n2nc(C)c(C3C(C#N)=C(N)Oc4c3c(=O)oc3ccccc43)c2Cl)cc1` (stereo not given), the “inhibition” value was 30.2% (inactive).
With `Cc1snc(S(=O)(=O)/C(C#N)=N\Nc2ccccc2)c1C#N` the “inhibition” value was 7.12% (inactive).
In the case of `COc1ccc(CCC(=O)N2CCC3(CC2)OCCO3)cc1`, the “inhibition” value is reported as 1.72% (inactive).
In the case of `O=C(Nc1ccc2snnc2c1)Nc1cccc2ccccc12`, the “inhibition” value is reported as 8.11% (inactive).
For `CC1OC(Nc2cccc3ccccc23)C(O)C(O)C1O` (stereo not given), the “inhibition” value was 1.5% (inactive).
For `CC(C(=O)Nc1cc([N+](=O)[O-])ccc1Cl)N1CCN(c2ccccc2O)CC1` (stereo not given), the “inhibition” value was -1.49% (inactive).
In the case of `CCCCNC(=O)Oc1cccc(N2CCCC2=O)c1`, the “inhibition” value is reported as -1.02% (inactive).
In the case of `CCOC(=O)c1sc(NC(=O)Nc2ccc(Cl)cc2)cc1C`, the “inhibition” value is reported as -0.11% (inactive).
In the case of `Cc1ccnc2nc(C(=O)Nc3ccc4c(c3)OCO4)nn12`, the “inhibition” value is reported as -3.72% (inactive).
For `CC(C)c1ccc(NC(=O)Nc2cc3sccc3n2C)cc1`, the “inhibition” value was -12.3% (inactive).
For `CCOC(=O)CN(C)Cc1c[nH]c2ccccc12`, the “inhibition” value was 11.6% (inactive).
With `Cc1[nH][nH]c(=O)c1C(c1ccc(O)c([N+](=O)[O-])c1)c1c(C)[nH][nH]c1=O` the “inhibition” value was 26.4% (inactive).
With `O=c1[nH][nH]c(-c2ccccc2O)c1C(C[N+](=O)[O-])c1cccc(Cl)c1` (stereo not given) the “inhibition” value was 32.8% (inactive).
With `CCCc1[nH][nH]c(=O)c1C(c1ccc(Br)cc1)C(C#N)C#N` (stereo not given) the “inhibition” value was -8.16% (inactive).
For `CCCCCC(=O)Nc1ccc2ccccc2c1`, the “inhibition” value was -4.56% (inactive).
With `O=C(CSc1nnc(-c2ccc(O)cc2)n1-c1ccccc1)CC(=O)Nc1ccccc1` the “inhibition” value was 17.4% (inactive).
In the case of `O=C(O)CCc1nnc2n(Cc3ccc(F)cc3)c(=O)c3ccccc3n12`, the “inhibition” value is reported as 5.98% (inactive).
